{"source": "PubChem BioAssay AID434970", "about": "(Sanford-Burnham Center for Chemical Genomics, 2010)", "note": "About 310 (2.8%) of roughly 11,000 compounds were called active. Rule as the data show it: active = activity change below about -85%; inactive = the rest. What follows is part of a selection rich in actives, with near analogues and random picks from the rest. Starred links: 1 amine or outer side, 2 acyl side, 3 side chain; linkers in the order of their positions; H or OH if unused. Positions of bridges follow the written chain, without caps; N, C: chain ends. Non-standard residues stand in square brackets, D forms with d. Residues, ends and D or L forms follow the SMILES beside them. ξ: configuration not given here. hSer(Ph(2-I,4-NO2,6-CO)) = O=C([C@H](CCOc1c(I)cc([N+](=O)[O-])cc1C(=O)[*:3])N[*:1])[*:2]; ξD = NC(CC(=O)O)C(=O)O"}
{"tested_on": "intestinal alkaline phosphatase [Mus musculus]", "experiment": "activators of mouse IAP, confirmation, biochemical, luminescence, single concentration (AID 434970)", "details": "purified mouse IAP, CDP-Star luminescence, 30 min, at 10 µM; activation factor: measured here: IAP activation factor, stronger effect = higher value; activity change, negative = activation: stronger effect = lower value"}
{"smiles": "COc1ccc(Cl)cc1NC(=S)NCCSc1ccc(C)cc1", "activation factor": 1.43, "activity change, negative = activation": "-42.5% (inactive)"}
{"smiles": "O=C(CSc1ncn[nH]1)CSc1ncn[nH]1", "activation factor": 0.517, "activity change, negative = activation": "48.3% (inactive)"}
{"smiles": "CCSc1nnc(NC(=O)CCNS(=O)(=O)c2cc(Br)cnc2N)s1", "activation factor": 0.825, "activity change, negative = activation": "17.4% (inactive)"}
{"smiles": "CC(NC(=O)C1CCC1)c1ccccc1", "note": "(centres undefined)", "activation factor": 1.12, "activity change, negative = activation": "-11.9% (inactive)"}
{"smiles": "COC(=O)c1cn(CC(=O)NC2CCCCC2)c2ccccc12", "activation factor": 1.04, "activity change, negative = activation": "-3.9% (inactive)"}
{"smiles": "CC1CCN(C(=O)c2ccc(NC(=O)C3CCCO3)cc2)CC1", "note": "(centres undefined)", "activation factor": 1.06, "activity change, negative = activation": "-5.95% (inactive)"}
{"smiles": "OC[C@@H]1CC[C@@H](Cc2ccc(-c3ccccc3)cc2)O1", "activation factor": 1.07, "activity change, negative = activation": "-7.05% (inactive)"}
{"smiles": "S=C(NCCC(c1ccccc1)c1ccccc1)Nc1ccc(Cl)cc1", "activation factor": 2.1, "activity change, negative = activation": "-110% (active)"}
{"smiles": "Cc1ccc(C)c(N(C)C(=O)c2coc(=O)c3ccccc23)c1", "activation factor": 0.967, "activity change, negative = activation": "3.3% (inactive)"}
{"smiles": "COc1ccc(NC(=O)Nc2ccc3c(c2)N(C)C(=O)CS3)cc1Cl", "activation factor": 1.91, "activity change, negative = activation": "-90.9% (inactive)"}
{"smiles": "Cc1ccc(NC(=O)C2CC(=O)NC(N3CCc4ccccc43)=N2)cc1", "note": "(centres undefined)", "activation factor": 0.947, "activity change, negative = activation": "5.35% (inactive)"}
{"smiles": "CC(NC(=O)Nc1ccc(Cl)cc1)c1ccc2c(c1)OCO2", "note": "(centres undefined)", "activation factor": 2.53, "activity change, negative = activation": "-153% (active)"}
{"smiles": "O=C1OCCN1C(=O)[C@H]1[C@H](c2ccccc2)C(c2cccc(Cl)c2)=NN1c1ccccc1", "activation factor": 1.01, "activity change, negative = activation": "-1.05% (inactive)"}
{"smiles": "C[C@H](CO)N1C[C@H](C)[C@@H](CN(C)C(=O)Nc2ccccc2)Oc2ccc(NC(=O)NC3CCCCC3)cc2C1=O", "activation factor": 1.47, "activity change, negative = activation": "-46.7% (inactive)"}
{"smiles": "Cc1cc(C(F)F)nn1CC(=O)N1CCSCC1", "activation factor": 0.984, "activity change, negative = activation": "1.65% (inactive)"}
{"smiles": "COc1ccc(C(=O)NCC(C)C)c(OC)c1", "activation factor": 0.893, "activity change, negative = activation": "10.7% (inactive)"}
{"smiles": "OC[C@@H]1[C@@H](c2ccccc2)C(c2ccccc2)=NN1c1ccccc1", "activation factor": 2.15, "activity change, negative = activation": "-115% (active)"}
{"smiles": "O=C(Cc1c[nH]c2ccccc12)Nc1nc2ccccc2[nH]1", "activation factor": 0.845, "activity change, negative = activation": "15.5% (inactive)"}
{"smiles": "Cc1cc(C)c2nc(C(F)(F)F)nc(NCCCN3CCCC3=O)c2c1", "activation factor": 0.947, "activity change, negative = activation": "5.35% (inactive)"}
{"smiles": "O=C(CN1CCN(S(=O)(=O)c2ccc(Cl)cc2)CC1)NC(=O)NC1CCCCC1", "activation factor": 0.929, "activity change, negative = activation": "7.05% (inactive)"}
{"smiles": "C[C@@H]1NC(=O)c2cc([N+](=O)[O-])cc(I)c2OCC[C@@H](C(=O)NC(CC(=O)O)C(N)=O)NC(=O)[C@H](CC(N)=O)NC1=O", "note": "(some centres undefined) (AN[hSer(Ph(2-I,4-NO2,6-CO))][ξD]-NH2; lactam N-3)", "activation factor": 1.15, "activity change, negative = activation": "-14.8% (inactive)"}
{"smiles": "O=C(NNc1cccc(Cl)n1)Nc1ccccc1", "activation factor": 0.964, "activity change, negative = activation": "3.55% (inactive)"}
{"smiles": "CCOC(=O)c1ccc(NC(=O)NCCc2ccccc2OC)cc1", "activation factor": 2.01, "activity change, negative = activation": "-101% (active)"}
{"smiles": "Cc1cc(Cl)ccc1NC(=S)NCCC(c1ccccc1)c1ccccc1", "activation factor": 2.05, "activity change, negative = activation": "-105% (active)"}
{"smiles": "COc1cc(NC(=O)NC2Cc3ccccc3C2)cc(OC)c1", "activation factor": 2.69, "activity change, negative = activation": "-169% (active)"}
{"smiles": "Cc1onc(-c2ccccc2)c1C(=O)NCc1ccccn1", "activation factor": 0.956, "activity change, negative = activation": "4.35% (inactive)"}
{"smiles": "Cc1ccc(/C(N)=N/OC(=O)Oc2ccccc2)cc1", "activation factor": 0.99, "activity change, negative = activation": "1% (inactive)"}
{"smiles": "COc1cccc(NC(=O)NC(C)C2CC3CCC2C3)c1", "note": "(centres undefined)", "activation factor": 1.97, "activity change, negative = activation": "-96.6% (active)"}
{"smiles": "Cc1cc(NC(=O)CCC(=O)N(Cc2ccco2)C(C)(C)C(=O)NC2CCCCC2)no1", "activation factor": 1.05, "activity change, negative = activation": "-5.25% (inactive)"}
{"smiles": "COc1ccc2c(c1)[nH]c1c(=O)n(CCc3cnc[nH]3)cnc12", "activation factor": 1.02, "activity change, negative = activation": "-1.9% (inactive)"}
{"smiles": "OC[C@@H]1[C@@H](c2ccc(Cl)cc2)C(c2ccc(F)cc2)=NN1c1ccccc1", "activation factor": 1.79, "activity change, negative = activation": "-79% (inactive)"}
{"smiles": "CCSc1nc(N)c2c(C)c(C)sc2n1", "activation factor": 1.11, "activity change, negative = activation": "-10.9% (inactive)"}
{"smiles": "N[C@@H](Cc1ccccc1)c1nnc2sc(SCc3ccccc3)nn12", "activation factor": 0.972, "activity change, negative = activation": "2.75% (inactive)"}
{"smiles": "Cc1cc(=O)c2cc(Br)ccc2[nH]1", "activation factor": 0.944, "activity change, negative = activation": "5.65% (inactive)"}
{"smiles": "Cc1ccc(NC(=O)Nc2ccc3c(c2)N(C)C(=O)CS3)cc1C", "activation factor": 1.92, "activity change, negative = activation": "-91.7% (inactive)"}
{"smiles": "CCN(CC)S(=O)(=O)c1cccc(NC(=O)Nc2cccc(C(F)(F)F)c2)c1", "activation factor": 4.57, "activity change, negative = activation": "-357% (active)"}
{"smiles": "O=C(Nc1cc(Cl)cc(Cl)c1)N1CCCC1", "activation factor": 1.62, "activity change, negative = activation": "-62.2% (inactive)"}
